High-throughput results deposited in PubChem by The Scripps Research Institute Molecular Screening Center.
TEAD-YAP inh: TEAD-YAP interaction inhibition, primary screen, TEAD-YAP interaction inhibitor project, luminescence, HEK-TIYL cells; TEAD-Gal4/YAP UAS-luciferase luminescence; inhibition, % at 9.12 µM; 640,000 tested, 1.4% active; AID 1259422, 2018; in the data active means inhibition above about 32%
MITF inh: MITF inhibitors, primary screen, biochemical, AlphaScreen, human. Microphthalmia-associated transcription factor (Homo sapiens), O75030. inhibition, % at 2.6 µM. AlphaScreen MITF homodimerization, bead proximity signal. 650,000 tested, 0.91% active; in the data active means inhibition above about 50%
GPR151 ag: activators of human GPR151, primary screen, cell-based, PathHunter beta-arrestin, luminescence; G-protein coupled receptor 151 (Homo sapiens), Q8TDV0; PathHunter beta-arrestin GPR151 cells; activation, % at 11.2 µM; 650,000 tested, 1% active; AID 1508602, 2020; in the data active means activation above about 4.9%
Target sequence (Q8TDV0 whole entry, looked up): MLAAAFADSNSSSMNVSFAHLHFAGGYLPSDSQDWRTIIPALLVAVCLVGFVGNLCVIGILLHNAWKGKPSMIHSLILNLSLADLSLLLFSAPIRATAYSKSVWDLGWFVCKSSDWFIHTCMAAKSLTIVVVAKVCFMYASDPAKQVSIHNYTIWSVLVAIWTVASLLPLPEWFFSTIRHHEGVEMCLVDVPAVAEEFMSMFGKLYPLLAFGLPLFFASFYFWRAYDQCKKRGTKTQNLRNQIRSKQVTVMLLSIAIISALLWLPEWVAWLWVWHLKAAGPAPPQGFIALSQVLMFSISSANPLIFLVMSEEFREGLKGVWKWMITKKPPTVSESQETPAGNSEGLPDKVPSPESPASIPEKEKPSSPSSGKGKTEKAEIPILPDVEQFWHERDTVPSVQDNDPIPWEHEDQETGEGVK
FBW7 activator: FBW7 E3 ligase activators, primary screen, biochemical, AlphaScreen, human. AlphaScreen FBW7–phospho-cyclin E peptide binding, activator screen. normalized activity (activation), % at 26.1 µM. 650,000 tested, 0.13% active; in the data active means normalized activity above about 1.9%;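 further: purified mutant Fbw7 with reduced substrate affinity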
MITF inh conf: MITF inhibitors, retest of hits, confirmation, biochemical, AlphaScreen, triplicate. shares compounds with MITF inh. AlphaScreen MITF homodimerization, biotin/His-MITF beads. inhibition, % at 2.6 µM. 4,700 tested, 16% active. AID 1259372, 2018;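 active means inhibition above a cutoff derived from the DMSO control wells, cut at about 28% in these data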;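 further: inhibitors lower the bead chemiluminescence by keeping MITF from dimerizing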
AS interf DR: AlphaScreen optical interference compounds, dose response, counter-screen, biochemical, HTS; AlphaScreen optical interference counterscreen, cell-free; shares compounds with MITF inh; AID 1259373, 2018; 480 tested, 6% active; IC50, µM; call rule not given here
AS interf ctr: AlphaScreen optical interference compounds, counter-screen for MITF inhibitor project, biochemical, triplicate; shares compounds with MITF inh; inhibition, % at 2.6 µM; 4,700 tested, 7.6% active; AID 1259376, 2018; LysRS AlphaScreen counterscreen, signal interference;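 active means inhibition above a cutoff derived from the DMSO control wells, cut at about 30% in these data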
Of the large screens only hits and unclear results are named; the others gave an inactive call (follow-up assays come after a bar, where shown). Most compounds without a hit are left out; they make up all but 3.4% or so of the library.

COc1cc(/C=C2/N=C(c3cccc(Cl)c3Cl)OC2=O)cc(Br)c1OC(C)=O	MITF inh 80 | MITF inh conf inactive | AS interf ctr inactive
O=C(c1cn(-c2ccccc2)nc1-c1ccc2c(c1)OCCO2)N1CCOCC1	MITF inh 58 | MITF inh conf inactive | AS interf ctr inactive
COc1cc(C(=O)Nc2nnc(C)s2)c(Br)c(OC)c1OC	none
Cc1ccc(S(=O)(=O)Nc2ccccc2C(=O)NC(C)C)cc1[N+](=O)[O-]	none
C=CCc1ccccc1OCCOCCN1CCCCC1	MITF inh 79 | MITF inh conf inactive | AS interf ctr inactive
O=C(Nc1nnc(-c2ccc(F)cc2)s1)c1ccccc1I	none
CCC(C)c1ccccc1OCCCN1CCOCC1 (configuration not stated)	MITF inh 61 | MITF inh conf inactive | AS interf ctr inactive
Cc1cc(Cl)c(OCCCN2CCOCC2)c(Br)c1	none
Cc1ccccc1NC(=O)CN1CCN(CC(=O)c2ccco2)CC1	MITF inh 59 | MITF inh conf inactive | AS interf ctr inactive
Cc1nn(C)cc1CNC(=O)c1ccc(C(C)(C)C)cc1	none
Cc1ccc(C(=O)Nc2ccccc2C#N)c(Cl)c1	MITF inh 63 | MITF inh conf inactive | AS interf ctr inactive
CC(=O)Nc1ccc(S(=O)(=O)N(C)Cc2ccccc2)cc1	none
O=C(COc1cccc2ccc(N3CCN(C(=O)c4ccco4)CC3)nc12)NCC1CCCO1 (configuration not stated)	none
COc1ccccc1CNC(=O)c1sc2ncnc(N(C)c3ccccc3)c2c1C	none
Cc1ccc(C(C)(C)C)c(OCCN2CCOCC2)c1	MITF inh 65 | MITF inh conf inactive | AS interf ctr inactive
CC1CN(CCOCCOc2ccc(Cl)c3ccccc23)CC(C)O1 (configuration not stated)	none
COc1cccc(OC)c1OCCCN1CC(C)OC(C)C1 (configuration not stated)	MITF inh 62.0 | MITF inh conf inactive | AS interf ctr inactive
CCC(C)c1ccccc1OCCCCN1CCOCC1 (configuration not stated)	MITF inh 51 | MITF inh conf inactive | AS interf ctr inactive
Cc1ccc(S(=O)(=O)N2N=C3CCCCC3C2(O)C(F)(F)F)cc1 (configuration not stated)	none
c1cc2c(cc1Cc1nn[nH]n1)OCO2	MITF inh 66 | MITF inh conf inactive | AS interf ctr inactive
O=C(Oc1ccc([N+](=O)[O-])c2cccnc12)c1ccc(F)cc1	MITF inh 60 | MITF inh conf 66 | AS interf ctr 100
O=C(Nc1ccc(-c2nc3ccccc3o2)cc1)C1CCN(Cc2ccccn2)CC1	none
Cc1c(Cl)cccc1NC(=O)CC(NCc1ccccn1)C(=O)O (configuration not stated)	MITF inh 90 | MITF inh conf 62 | AS interf ctr 100
COc1cc(Br)cc(/C=N\NC(=O)c2ccc(Br)cc2)c1O	none
FC(F)(F)c1ccc(-c2noc(-c3cc(-c4ccc(Cl)cc4)nc4ccccc34)n2)cc1	MITF inh 56 | MITF inh conf inactive | AS interf ctr inactive
C=CCOc1c(Cl)cc(CNn2nnnc2N)cc1OC	none
O=[N+]([O-])c1cccc(CN2CCN(S(=O)(=O)c3ccc4ccccc4c3)CC2)c1	MITF inh 62 | MITF inh conf inactive | AS interf ctr inactive
Cc1ccc(C(=O)N/C(=C/c2ccc([N+](=O)[O-])o2)C(=O)O)cc1	MITF inh 70 | MITF inh conf 54 | AS interf DR inactive | AS interf ctr inactive
Cc1ccc(CN2C(=O)CSc3ccc(C(=O)NCCC4=CCCCC4)cc32)cc1	none
COCCCNc1nc2nonc2nc1N1CCC(COC)C1 (configuration not stated)	none
CCOC(=O)c1[nH]c(C)c(CNc2ccccc2)c1C	MITF inh 60 | MITF inh conf inactive | AS interf ctr inactive
c1cnc2c(c1)ccc1cccnc12	TEAD-YAP inh 35, MITF inh 111 | MITF inh conf 115 | AS interf ctr 101
COC(=O)c1ccc(COC(=O)c2ccc(OC)c([N+](=O)[O-])c2)cc1	none
Cc1sc2nc(C)n3c(=O)n(CC(=O)NCc4ccco4)nc3c2c1C	MITF inh 51 | MITF inh conf 29 | AS interf DR inactive | AS interf ctr inactive
CCC(C)(C(=O)NC1CCCCC1)N(CC1CCCO1)C(=O)c1ccc(=O)[nH]c1 (configuration not stated)	MITF inh 79 | MITF inh conf inactive | AS interf ctr inactive
O=C(Nc1cc(S(=O)(=O)O)cc2cc(S(=O)(=O)O)cc(O)c12)c1ccccc1	MITF inh 81 | MITF inh conf 60 | AS interf DR inactive | AS interf ctr inactive
O=C(NN1C(=O)c2ccc(Oc3ccc([N+](=O)[O-])cc3)cc2C1=O)c1ccco1	MITF inh 57.5 | MITF inh conf inactive | AS interf ctr inactive
COc1ccccc1-n1c(=S)sc2c(=O)n(-c3ccccc3)c(SCc3ccccc3F)nc21	none
OCCN(Cc1ccccc1)Cc1ccccc1F	MITF inh 61 | MITF inh conf inactive | AS interf ctr inactive
CN(C)/C=C/C=C/C(=O)c1cccc(C(=O)/C=C/C=C/N(C)C)c1O	MITF inh 56 | MITF inh conf 79 | AS interf DR inactive | AS interf ctr inactive
CCCOC(=O)c1ccc(NC(=O)c2cccc(Cl)c2)cc1	none
COc1ccc(CN2CCN(Cc3cccc4ccccc34)CC2)cc1	MITF inh 57.5 | MITF inh conf inactive | AS interf ctr inactive
Cc1ccc2cc3c(nc2c1C)OCC(=O)N(C1CC1)C3	none
COCCN1CCN(Cc2nc(Nc3ccccc3)c3ccccc3n2)CC1	none
Cc1ccc(S(=O)(=O)CCc2nnc(NC(=O)c3cccs3)s2)cc1C	none
CNC(=O)c1c(NC(=O)c2cccc(C)c2)sc2c1CCC2	none
c1ccc2c(NCc3ccncc3)cccc2c1	none
Cc1ccc(NC(=O)Cn2nnc(C(=O)O)c2C(=O)O)cc1Cl	none
Cc1c(C(=O)N2CCC(Cc3ccccc3)CC2)sc2ncnc(N3CCN(c4ccccc4)CC3)c12	none
